From PubChem BioAssay
Activity calls are given as the source filed them.

Test: plasmodial surface anion channel blockers, osmotic lysis – cell-based, P. falciparum Indochina, OD700, 2 h, primary screen (AID 1155);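 further: lysis reports solute entry through the parasite surface anion channel PSAC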
Conditions: P. falciparum Indochina infected erythrocytes, higher = more signal, called active from +8 up or from −8 down

Compound	z-score
CN(C)C(=O)[C@]1(Cc2ccccc2N=[N+]=[N-])N=C(c2ccc(OCCCO)cc2)O[C@@H]1c1ccccc1	27.5 (active)
CCCCCC1=C2CNC(CCC)(C(=O)OC)C=C2C(C)C1=O (stereo not given)	0.0123 (inactive)
COCCOC(=O)N1C(=O)[C@@]2(c3cc(C#CCCO)ccc31)[C@H](C(=O)N1CCc3cc(OC)c(OC)cc3C1)[C@H]1C(=O)O[C@H](c3ccccc3)[C@H](c3ccccc3)N1[C@@H]2c1ccc(O)cc1	0.349 (inactive)
O=C(NCc1ccccc1)[C@@]1(Cc2ccccc2)N=C(c2ccc(OCCCO)cc2)O[C@H]1c1ccccc1	2.11 (inactive)
CC(C)c1ccc(NN2C(C(O)c3cc(C(F)(F)F)cc(C(F)(F)F)c3)C=CC3C(=O)N(c4ccccc4)C(=O)C32)cc1 (stereo not given)	1.88 (inactive)
CN1C(=O)[C@]2(Cc3ccccc3)N=C(c3ccc(OCCCO)cc3)O[C@@H]2c2ccccc21	32.4 (active)
CC(C)(C)OC(=O)CC[C@]1(C(=O)NCC(O)CO)COC(c2ccc(OCCCO)cc2)=N1 (stereo not given in full)	0.645 (inactive)
CCOC(=O)C[C@H]1[C@H](OC(=O)c2cc3ccccc3oc2=O)[C@@H](NC(=O)Cc2ccc(OC)cc2)c2cc(OCCCO)ccc2N1C(=O)c1ccccc1	-1.44 (inactive)
COc1ccc(CCNC(=O)[C@@]2(Sc3ccc(C)cc3)CC(=O)N(C3CCCCC3)[C@@H]2c2ccc(CO)cc2I)cc1	0.547 (inactive)
COc1ccc(C(=O)O[C@H]2CC[C@]3(C)C4=C(CCC3C2(C)C)[C@]2(C)CC[C@H]([C@H](C)CCCC(C)C)[C@@]2(C)CC4)cc1 (stereo not given in full)	-0.787 (inactive)
